In PubChem BioAssay AID1220 (Sanford-Burnham Center for Chemical Genomics, 2008):
About 1,300 (0.68%) of roughly 190,000 compounds were called active. The list comes from a sample in which actives are over-represented; it also holds similar structures and randomly drawn compounds. Values without a mark were called inactive. Cut-off read from the data, not from the text of the source: active = inhibition above about 50%; inactive = the rest.

biological target: Mannose-6-phosphate isomerase (Homo sapiens) (UniProt P34949); assay: MPI inhibition at elevated mannose 6-phosphate – biochemical, fluorescence intensity, high mannose 6-phosphate, primary screen (AID 1220); conditions: recombinant PMI enzyme, coupled fluorescence intensity; at 20 µM; active compounds read high
Sequence (P34949 whole entry, looked up): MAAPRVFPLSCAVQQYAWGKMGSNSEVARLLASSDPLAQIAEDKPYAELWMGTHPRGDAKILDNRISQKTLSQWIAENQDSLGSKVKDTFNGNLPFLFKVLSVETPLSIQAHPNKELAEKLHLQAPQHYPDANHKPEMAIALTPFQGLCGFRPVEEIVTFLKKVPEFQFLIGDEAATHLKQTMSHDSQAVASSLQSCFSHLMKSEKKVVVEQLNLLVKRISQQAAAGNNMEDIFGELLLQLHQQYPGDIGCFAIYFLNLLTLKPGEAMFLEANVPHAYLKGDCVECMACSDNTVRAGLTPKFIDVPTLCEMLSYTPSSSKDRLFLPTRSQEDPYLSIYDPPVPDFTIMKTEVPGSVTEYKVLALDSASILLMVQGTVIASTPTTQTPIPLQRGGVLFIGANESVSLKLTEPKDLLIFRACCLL

| SMILES | inhibition |
| --- | --- |
| Clc1ccc(C2NCCc3sccc32)cc1 (stereo unspecified) | 10.9% |
| CCCN1CCN(CCCNC(=O)CCNC(=O)Cn2ccc3ccccc3c2=O)CC1 | -3.5% |
| CS(=O)(=O)N1CCN(c2ccc([N+](=O)[O-])c(SCc3ccco3)c2)CC1 | 43.6% |
| O=C(CSCc1ccccc1)N1CCN(Cc2ccc3c(c2)OCO3)CC1 | 9.8% |
| Nc1ccc(N2CCCCC2)cc1N1CCCCC1 | 46.4% |
| COc1cccc(CNC(=O)CCC2CCCN(C(=O)CCC(F)(F)F)C2)c1 (stereo unspecified) | 7.7% |
| O=C(CN1C(=O)COc2ccccc21)N1CCc2ccccc21 | 1.2% |
| O=C(CSc1c2c(nc3cc(Cl)ccc13)CCCC2)NCCN1CCOCC1 | 2.2% |
| Cc1ccc(S(=O)(=O)NNC(=O)c2sccc2-n2cccc2)cc1 | -2.5% |
| O=S1(=O)NC(=NCCc2ccccn2)c2ccccc21 | -6.8% |
| CCCN1Cc2cccc(C(=O)N3CCN(c4ccccc4)CC3)c2C1=O | 1% |
| CCN(CC)S(=O)(=O)c1cccc(NC(=O)COC(=O)c2cc(=O)c3ccccc3o2)c1 | 9.7% |
| Cc1ccc(C)n1-c1ccccc1N | 57.3% (active) |
| Nc1nc(SCC(=O)Nc2cc(S(=O)(=O)N3CCOCC3)ccc2Cl)n[nH]1 | -10.9% |
| CCN(Cc1cc(=O)n2ccsc2n1)c1cccc2ccccc12 | 67.3% (active) |
| CCc1cc[n+](-c2nc3ccccc3nc2C(=C=[N-])C#N)cc1 | 14.8% |
| COc1ccc(N2C(=O)CC(Sc3nc4c(cc3C#N)CCC4)C2=O)cc1 (stereo unspecified) | 57.1% (active) |
| CCOC(=O)Nc1ccc2c(c1)N(C(=O)OC)c1ccccc1CC2 | -3.2% |
| N#CCCCN1C(=O)C(O)(CC(=O)c2ccc3c(c2)OCCO3)c2ccccc21 (stereo unspecified) | 11.1% |
| O=C1/C(=C\c2ccco2)SC(=S)N1c1ccc(O)cc1 | 39.1% |
| O=C(NNc1cc(N2CCOCC2)nc(N2CCOCC2)n1)c1ccc(Cl)c(Cl)c1 | 48.8% |
| CCN(CC)c1cccc(OCC(=O)N(C)CCC#N)c1 | 53.3% (active) |
| O=C1C(Cl)=C(Nc2ccccc2)C(=O)c2ccccc21 | 52.5% (active) |

| SMILES | inhibition |
| --- | --- |
| COc1ccc(N2CC(O)=C(c3nc(-c4ccc(F)cc4)cs3)C2=N)cc1Cl | -5.1% |
| CCC(C)NC(=O)CO/N=C/c1ccc(C(=O)OC)cc1 (stereo unspecified) | 23.9% |
| O=C(N/N=C/c1c(O)ccc2ccccc12)c1cccc(C(F)(F)F)c1 | 8.4% |
| CCOc1cc(/C=C2/C(=O)N(c3ccccc3)N=C2C)ccc1OC(=O)c1cccs1 | 17% |
| CSc1ccc(C2NC(=O)c3c(sc4c3CCN(C)C4)N2)cc1 (stereo unspecified) | 17% |
| Cc1cc(-c2ccco2)n(CC(=O)O)n1 | -2.6% |
| Cc1cccc(NC(=O)C2(c3ccccc3)CCOCC2)c1 | -5.7% |
| Cc1ccc(Cn2c(=O)sc3ccccc3c2=O)cc1 | 8% |
| CNc1nc(C)c(C(=O)OCC(=O)OC)s1 | -0.1% |
| Cc1ccc(/C=C/C(=O)c2ccccc2)cc1 | 11.2% |
| N#C/C(=N\Nc1cc(Cl)cc(Cl)c1)c1nnc2n1CCCCC2 | 14.3% |
| C/C(=N\NC(=O)CNc1cccc2ccccc12)c1ccc(Br)s1 | 52% (active) |
| CCc1nc(N2CCOCC2)c(C#N)c2c1CCCC2 | 4.2% |
| CCOc1cc(N2CCOCC2)c(OCC)cc1NC(=O)CSc1ncccn1 | 50.6% (active) |
| COc1ccc(CNC(=O)c2ccc(C(C)C)cc2)cc1 | 12.3% |
| CCN1C(=O)c2cccc3c(NS(=O)(=O)c4ccc(NC(C)=O)cc4)ccc1c23 | 55.9% (active) |
| CN1CN(C)c2cccc3cccc1c23 | 48.7% |
| Nc1cc(Cl)ccc1Oc1ccccc1 | -2.5% |
| COc1ccc(CC(=O)N2CCN(c3ccccn3)CC2)cc1 | 8.3% |
| COc1cccc(CN2CCNC(=O)C2CC(=O)NCCn2ccc3ccccc32)c1OC (stereo unspecified) | 51.1% (active) |
| COc1ccc(-c2cc(C(=O)Nc3c(C)nn(Cc4ccc(Cl)cc4)c3C)no2)cc1 | 1.1% |
| Nc1ccc(O)cc1C(=O)OCC(=O)c1ccc(C2CCCCC2)cc1 | 60.3% (active) |
| CC(=O)Nc1ccc(S(=O)(=O)Oc2ccc3c(c2)C(C)=CC(C)(C)N3)cc1 | 29.5% |

| SMILES | inhibition |
| --- | --- |
| CC1=CC(=O)C(C(C)C)=CC1=NC(=O)c1ccc(C)cc1 | 79% (active) |
| Cc1ccc(S(=O)(=O)c2c(N)n(NC(=O)c3ccco3)c3nc4ccccc4nc23)cc1 | -41.3% |
| OCCOCCOc1ccc(-c2nn[nH]n2)cc1 | -12.5% |
| CCOc1cc(NC(=S)Nc2cccc(OC)c2)c(OCC)cc1NC(=O)C1CC1 | 56.8% (active) |
| CCN(CC)c1ncnc2sc(C(=O)N3CCN(c4ccccc4)CC3)c(C)c12 | 6.5% |
| CCOC(=O)c1c(C)oc2c1c(C=NCc1ccccn1)c(O)c1ccccc12 | 32.6% |
| CCn1c(CSc2nc3ccccc3s2)nnc1SCC(N)=O | 1.7% |
| CCOC(=O)Cc1csc(NC(=O)CSc2nnc(Cc3csc(N)n3)n2C)n1 | 14.4% |
| Nc1ccc2nc(C3CCCCC3)[nH]c2c1 | 32.3% |
| COc1ccc(NC(=O)/C(=C\c2cc(OC)c(OC)cc2[N+](=O)[O-])NC(=O)c2ccccc2)cc1 | 15.2% |
| Cc1ccc(Cl)cc1-c1ccc(C=Nc2ccc(N3CCOCC3)cc2)o1 | 52.4% (active) |
| COc1ccc(-n2cc(CNCCCn3ccnc3)c(-c3ccccc3Cl)n2)cc1 | 1.9% |
| CC(=O)c1cccc(NC(=O)CN2C(=S)NC(C)(C)CC2C)c1 (stereo unspecified) | -1.5% |
| CCOc1ccc(NC(=S)N(CCN2CCOCC2)Cc2cc3cc4c(cc3[nH]c2=O)OCCO4)cc1 | 24.8% |
| O=C(NC(=S)Nc1cccc2ncccc12)c1cccs1 | 67.1% (active) |
| CC(C)c1ccc(-n2nc3ccc(N)cc3n2)cc1 | 55.8% (active) |
| C=CCc1c(OC)ccc2ccc(=O)oc12 | 0.3% |
| CCOC(=O)c1c(C)oc2c1c1c(c3ccccc32)OCN(Cc2cccnc2)C1 | 67.3% (active) |
| O=C1C(Nc2ccc(O)cc2)=C/C(=N/S(=O)(=O)c2cccs2)c2ccccc21 | 47.6% |
| CC(C)C(O)(C#CCN1CCCCC1)C(C)C | 2.1% |
| O=C(Oc1ccc2ccc(=O)oc2c1)C1CCCCC1 | -2.5% |
| O=C(c1cccnc1)N1C2C=CC(C2)C1(C(F)(F)F)C(F)(F)F (stereo unspecified) | -7.8% |
| CC(C)c1cc(NC(=O)c2ccccc2)cc(C(C)C)c1O | 8.4% |

| SMILES | inhibition |
| --- | --- |
| NC(=O)c1cc2ccccc2o/c1=N/NC(=O)c1cccs1 | 2.2% |
| CCN=c1scc(-c2cccs2)n1/N=C/c1cc(OC)ccc1O | -21.1% |
| Cc1cc(NC(=O)COc2cccc3cccnc23)no1 | 51.1% (active) |
| Cc1ncoc1C(=O)Nc1ccccc1-c1ccccc1 | -4.1% |
| N#Cc1c(N)n(-c2ccccc2)c(=O)c2cc([N+](=O)[O-])ccc12 | 36.6% |
| COc1ccc(C(=O)OCC(=O)N2C(C)CCCC2C)cc1[N+](=O)[O-] (stereo unspecified) | -0.8% |
| O=C(O)C1=C[C@@H](c2ccc(Br)cc2)C[C@@H](OCc2ccc(CO)cc2)O1 | -16.7% |
| COC(=O)C1=C(C)NC(=O)NC1c1ccc([N+](=O)[O-])o1 (stereo unspecified) | 10.9% |
| Cc1ccc2nc(NC(=O)c3ccc(-c4nc5ccccc5s4)s3)sc2c1 | -17.4% |
| Cc1ccn2c(=O)cc(C)nc2c1 | 9% |
| CCn1cc(C(=O)O)c(=O)c2cnc(N3CCNCC3)nc21 | 14.5% |
| CC1CCCN(S(=O)(=O)c2ccc(S(=O)(=O)N3CCC4(CC3)OCCO4)cc2)C1 (stereo unspecified) | 2.2% |
| NC(=O)c1cccc(S(=O)(=O)N2CC(c3ccccc3)CC2=O)c1 (stereo unspecified) | 5.1% |
| O=C1/C(=C/c2ccco2)Cc2ccccc21 | 16% |
| CN(C)c1ccc(NC(=O)Nc2cccc3ccccc23)cc1 | 25.8% |
| CCOC(=O)c1c(C)oc2c1c(C(c1ccncc1)N1CCOCC1)c(O)c1ccccc12 (stereo unspecified) | 10.8% |
| O=[N+]([O-])c1ccccc1Nc1ccccc1 | -3.7% |
| O=C(Oc1ccc(-c2cnc3ccccc3n2)cc1)c1ccco1 | 15.4% |
| O=C(COc1ccccc1)Nc1ccc(CSc2ccccc2)cc1 | 2.7% |
| CN=c1scc(-c2cccs2)n1/N=C/c1ccccc1O | 14.7% |
| CCOC(=O)N1CCN(C(=O)Nc2ccc3nccnc3c2)CC1 | 55.1% (active) |
| CCN(CC)c1nc(-c2ccccn2)nc(-c2ccccc2)c1C#N | -5.4% |
| CCN(CC)c1ccc(/C=C2/SC(=O)N(C(C)C)C2=O)o1 | 51.9% (active) |

| SMILES | inhibition |
| --- | --- |
| Cc1cc(N2CCN(C)CC2)nc2ccc(NC(=S)N3CCCCCC3)cc12 | 24.8% |
| c1ccc(-n2cnc3ccccc32)cc1 | -1.2% |
| CC1=CC(C)(C)N=C(NC#N)N1 | 2.4% |
| Cc1ccc(N(CC(=O)Nc2ccc(F)c(Cl)c2)S(=O)(=O)c2c(C)noc2C)cc1 | 11.9% |
| CC(=O)c1cccc(NC(=O)c2ccco2)c1 | 2.7% |
| CCN(CC)c1ccc(C=Nc2ccc(C)cc2)c(O)c1 | 57% (active) |
| CN1C(=O)c2cccc3c(S(=O)(=O)NCc4ccco4)ccc1c23 | 1.8% |
| C/C=C(\C)CN1CCc2cc(OC)c(OC)cc2C1 | -34.9% |
| O=c1oc2ccccc2cc1-c1cn2ccccc2n1 | -4.7% |
| CN(C)c1cc[nH]c(=O)c1C#N | 6.4% |
| Oc1ccc(Cl)cc1N=Cc1sc2ccccc2c1Cl | 55.5% (active) |
| COc1ccc(N/C(C)=C/C(=O)c2ccccc2)cc1 | 14.3% |
| COc1ccccc1CNc1nc2nc3c(c(=O)n2[nH]1)CCC3 | 4.2% |
| c1ccc2c3c(cc(N4CCOCC4)c2c1)OC1(N2CCOCC2)CCCCC1O3 (stereo unspecified) | 60.5% (active) |
| CCCN(CCC)C(=O)CC(c1ccccc1)c1cc(Br)ccc1O (stereo unspecified) | 17.3% |
| CN(C)c1ccc(C(=S)N2CCN(C(=S)Nc3cccc4ccccc34)CC2)cc1 | 51.7% (active) |
| CC1(C)CC(=O)C2=C(C1)N(c1ccc(F)cc1)C(N)=C(C#N)C2c1cccs1 (stereo unspecified) | 28.6% |
| COc1ccc([N+](=O)[O-])cc1COc1ccc2c(-c3ccccc3)cc(=O)oc2c1 | -4.2% |
| COc1cc(/C=C(\C#N)c2nc3ccccc3[nH]2)cc(Br)c1OCc1ccccc1 | -16.7% |
